Assay results: PubChem BioAssay AID1135 (Sanford-Burnham Center for Chemical Genomics, 2008)
Hit rate of the full screen: of about 200,000 compounds, about 65 (0.03%) were called active.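 Rule for the calls: active = over 50% inhibition of tissue-nonspecific alkaline phosphatase at 20 µM in the single-dose screen; inactive = the rest.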 This excerpt belongs to a sample that is enriched for actives.

These compounds were tested against Alkaline phosphatase, tissue-nonspecific isozyme (Homo sapiens) (UniProt P05186) (assay: blockers of alkaline phosphatase TNAP activity – biochemical, luminescent, high phosphate acceptor level, uHTS, primary screen (AID 1135;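 note: plate controls were DMSO wells for no effect and EDTA-quenched wells as full inhibition for full effect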)). Conditions: purified TNAP, CDP-star luminescence, 1 M DEA; at 20 µM; active compounds read high.
Alkaline phosphatase, tissue-nonspecific isozyme (Homo sapiens), sequence (P05186 whole entry, looked up): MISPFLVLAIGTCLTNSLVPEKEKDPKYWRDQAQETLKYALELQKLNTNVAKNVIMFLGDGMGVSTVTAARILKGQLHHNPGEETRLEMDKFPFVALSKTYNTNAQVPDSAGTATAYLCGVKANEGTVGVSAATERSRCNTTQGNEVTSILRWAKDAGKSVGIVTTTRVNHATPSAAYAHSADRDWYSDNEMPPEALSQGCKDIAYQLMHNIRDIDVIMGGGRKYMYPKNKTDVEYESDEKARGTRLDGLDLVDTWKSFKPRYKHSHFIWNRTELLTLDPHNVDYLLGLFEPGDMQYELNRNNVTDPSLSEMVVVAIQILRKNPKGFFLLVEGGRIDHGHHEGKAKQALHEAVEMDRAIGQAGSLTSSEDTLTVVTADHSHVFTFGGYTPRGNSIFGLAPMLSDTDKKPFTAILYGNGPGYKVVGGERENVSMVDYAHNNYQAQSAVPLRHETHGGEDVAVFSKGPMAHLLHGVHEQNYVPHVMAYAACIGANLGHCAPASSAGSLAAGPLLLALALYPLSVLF

Row | Structure (SMILES) | inhibition
1 | O=C(COc1cc(Cl)c(Cl)cc1Cl)NC(=O)NC1CCCC1 | 0.7% (inactive)
2 | CC(=O)c1c(C)[nH]c(C(=O)OCC(=O)Nc2sc3c(c2C#N)CCCC3)c1C | 50.6% (active)
3 | CCNS(=O)(=O)c1ccc(NC(=O)c2cncc(Br)c2)cc1 | -1% (inactive)
4 | O=C(Nc1ccc(N2CCN(C(=O)c3cccs3)CC2)cc1)c1cccnc1Cl | -2.2% (inactive)
5 | O=C(NNc1c2ccccc2nc2ccccc12)c1cc2ccccc2cc1O | 26.1% (inactive)
6 | COc1cccc(C(=O)Oc2cc(C)[nH]c(=O)c2[N+](=O)[O-])c1 | -4.1% (inactive)
7 | CCN(CC)CCN(C(=O)c1ccc(N2C(=O)CCC2=O)cc1)c1nc2cc3c(cc2s1)OCO3 | -2.1% (inactive)
8 | Cc1cccc(NC(=S)Nc2ccc(Cl)c(Cl)c2)c1 | -5.2% (inactive)
9 | CCN1CCN(C(C(=O)NC2CCCC2)c2cc3c(cc2[N+](=O)[O-])OCO3)CC1 (stereo not drawn) | -2.4% (inactive)
10 | COc1ccccc1Oc1ccc(N/C=C2/CCCC2=O)cc1 | -1.1% (inactive)
11 | COCCCNC(=O)CNC(=S)N(Cc1cc(OC)c(OC)c(OC)c1)C1CCCC1 | -4.1% (inactive)
12 | CCOC(=O)C1C(c2ccc(Cl)cc2)NC(=S)NC1(O)C(F)(F)F (stereo not drawn) | 4.4% (inactive)
13 | CCCCN(C)CCNC(=O)CSCc1ccc(C)cc1 | -5.4% (inactive)
14 | Cc1ccc(-c2nc(-c3cccnc3)sc2CC(=O)Nc2ccc(C)c(Cl)c2)cc1 | -1.4% (inactive)
15 | CCOc1ccc(S(=O)(=O)Nc2ccncc2)c(C)c1C | -3.2% (inactive)
16 | COc1cccc(NC(=S)N(Cc2ccc(C)cc2)Cc2ccccn2)c1 | -3.4% (inactive)
17 | S=C(NCC1CCCO1)N1CCN(c2ccc(Cl)c(Cl)c2)CC1 (stereo not drawn) | -1.7% (inactive)
18 | COc1ccc(NC(=O)CN(Cc2ccccc2)S(C)(=O)=O)cc1OC | -3.6% (inactive)
19 | COc1ccc(OC)c(S(=O)(=O)NCCC(C)C)c1 | -7.1% (inactive)
20 | CN1CCN(C(=O)/C(=C\c2ccc3c(c2)OCO3)NC(=O)c2cccs2)CC1 | -3.5% (inactive)
21 | Cc1cc(C(=O)COC(=O)CNC(=O)c2ccc(F)cc2)c(C)n1Cc1ccco1 | 1.3% (inactive)
22 | CCCC(=O)NC(=S)Nc1ccc(CN2CCOCC2)cc1 | -4.1% (inactive)

Row | Structure (SMILES) | inhibition
23 | O=C(NCCN1C(=O)S/C(=C\c2cccnc2)C1=O)c1cccc(OC(F)F)c1 | -0.3% (inactive)
24 | Cc1ccccc1CSCCNC(=O)c1ccc(N(C)S(=O)(=O)c2ccccc2)cc1 | -8.8% (inactive)
25 | O=C(O)c1ccccc1-c1ccccc1C(=O)NCc1cccnc1 | 3.5% (inactive)
26 | COCCn1c(SCC(=O)Nc2ccc3c(c2)CCC3)nc2ccccc2c1=O | -1.3% (inactive)
27 | Cc1nnc(SCc2cccc(Cl)c2)n(N)c1=O | -2.2% (inactive)
28 | CN(C)c1ccc(/C=N/Nc2cc(N3CCOCC3)nc(N3CCOCC3)n2)cc1 | -5.4% (inactive)
29 | Oc1ccc(/C=N/N(Cc2ccccc2)c2ccccc2)cc1 | -6.2% (inactive)
30 | CCCn1nc(C(=O)Nc2ccc3nc(C)sc3c2)c2ccccc2c1=O | 0% (inactive)
31 | CCCCNC(=O)C1CCC(CNS(=O)(=O)c2ccc(NC(C)=O)cc2)CC1 (stereo not drawn) | -2.5% (inactive)
32 | COc1ccc(NS(=O)(=O)c2cc(NC(=O)C3CCCCC3)ccc2N2CCOCC2)cc1 | 0.1% (inactive)
33 | Nc1nnnn1CC(=O)N/N=C/c1ccc(-c2cccc(Cl)c2)o1 | -2.3% (inactive)
34 | CCOc1ccc(NC(=O)CSc2ncnc3c2sc2ccccc23)cc1 | -1.9% (inactive)
35 | CC(=O)c1sc(N/N=C/c2ccc(C(C)C)cc2)nc1C | 13.5% (inactive)
36 | CCc1ccc(CN2C(=O)c3ccccc3C2C(=O)NCC2CCCO2)cc1 (stereo not drawn) | 2.3% (inactive)
37 | C[C@@H](O)c1nc2ccccc2n1N | -1.1% (inactive)
38 | COc1ccc(Cl)cc1NC(=O)[C@@H]1CCCN1C(=O)c1cccs1 | 1% (inactive)
39 | CC(C)OC(=O)Cn1nc(C(F)(F)F)c2c1CCCC2 | -1.6% (inactive)
40 | CC(=O)Nc1sc2c(c1C(c1cccc(F)c1)N1CCN(CCO)CC1)CCCC2 (stereo not drawn) | -3.5% (inactive)
41 | CCSc1ccccc1C(=O)Nc1ccc2c(c1)OCO2 | -5.5% (inactive)
42 | O=c1oc(/C=C/c2ccccc2)nc2ccccc12 | 0% (inactive)
43 | COCCN(CCOC)S(=O)(=O)c1ccc(/C(O)=C(\C#N)c2nc3ccccc3[nH]2)cc1 | -5.5% (inactive)
44 | Cc1[nH]c2ccccc2c1C(=O)COC(=O)c1c(-c2ccccc2)noc1C | -2.1% (inactive)

Row | Structure (SMILES) | inhibition
45 | CCn1c(SCC(=O)N/N=C/C=C/c2ccccc2[N+](=O)[O-])nnc1-c1ccccc1 | 1.3% (inactive)
46 | OC(CN=c1sc2ccccc2n1CC(O)COc1ccccc1)COc1ccccc1 (stereo not drawn) | -2% (inactive)
47 | C(=N\N1CCN(c2ccccn2)CC1)/C1=C(N2CCOCC2)C(=C/c2ccccc2)/CC1 | -0.3% (inactive)
48 | CSCCC(NC(=O)c1cc([N+](=O)[O-])cc([N+](=O)[O-])c1)c1nc2ccccc2[nH]1 (stereo not drawn) | -6.8% (inactive)
49 | CCCCC(CC)CNC(=O)CCCCn1c(=O)[nH]c2ccsc2c1=O (stereo not drawn) | -0.9% (inactive)
50 | CCN(CC)P(=O)(Nc1ccc(SC(F)F)cc1)c1ccc(N(C)C)cc1NC(=O)c1ccco1 (stereo not drawn) | -7.3% (inactive)
51 | CC(=O)Nc1ccc(Nc2c3ccccc3nc3ccccc23)cc1 | 2.2% (inactive)
52 | C/C(=N/NC(=O)CSc1ccccn1)c1ccc([N+](=O)[O-])cc1 | -4.8% (inactive)
53 | C=CCNc1nc(Nc2ccc(Cl)cc2)nc(OC)n1 | -3% (inactive)
54 | CCOc1ccc(NS(=O)(=O)c2cc(C)c(C)cc2C)cc1 | -1.7% (inactive)
55 | Cc1ccc(OCC(=O)NC(C)c2ccccc2)c([N+](=O)[O-])n1 (stereo not drawn) | -1.6% (inactive)
56 | COc1ccc(C/C(N)=N/OC(=O)c2ccco2)cc1OC | -4.3% (inactive)
57 | NS(=O)(=O)c1ccc(NC(=O)/C=C/c2ccccc2Cl)cc1 | 6.2% (inactive)
58 | Cc1ccc(C)c(-n2nnnc2SCC(=O)c2c(N)n(C)c(=O)n(C)c2=O)c1 | -2.7% (inactive)
59 | COc1ccc(N2C(=O)CC(Sc3n[nH]c(-c4ccc(C)cc4)n3)C2=O)cc1 (stereo not drawn) | -5.7% (inactive)
60 | Cc1ccc(C)c(NS(=O)(=O)c2ccc(OCC(=O)NCc3cccnc3)cc2)c1 | 3.1% (inactive)
61 | COc1ccc(/C=C/C(=O)c2cc(Br)ccc(=O)c2O)cc1 | 12.7% (inactive)
62 | Cn1cnnc1Sc1ccc(S(C)(=O)=O)cc1[N+](=O)[O-] | 3.1% (inactive)
63 | CC(C)Oc1ccc(Cc2n[nH]c(=S)n2Cc2ccccc2)cc1Cl | -3.4% (inactive)
64 | O=c1c(-c2ccccc2)coc2cc(O)ccc12 | -6.9% (inactive)
65 | N#Cc1c(NC(=O)CCCl)sc2c1CCCCC2 | 0.1% (inactive)
66 | CN(C)S(=O)(=O)c1ccc(N2CCCC2=O)c([N+](=O)[O-])c1 | -2.1% (inactive)

Row | Structure (SMILES) | inhibition
67 | Cc1ccsc1C1C(C#N)=C(N)OC2=C1C(=O)CC(C)C2 (stereo not drawn) | -0.4% (inactive)
68 | O=C(CCc1ccc(S(=O)(=O)N2CCOCC2)cc1)NN=C1CCCCCCC1 | -2% (inactive)
69 | CC(C)(C)NC(=O)CN(C(=O)c1ccc(Cl)nc1)c1cccc2ccccc12 | -2.9% (inactive)
70 | Cc1ccc(OCc2n[nH]c(=S)n2-c2ccccc2)cc1 | -3.4% (inactive)
71 | Cc1ccc2[nH]c(=O)c(CN(CC3COCCO3)C(=O)Nc3ccccc3C)cc2c1 (stereo not drawn) | -4.6% (inactive)
72 | O=C1CCC/C(=N\NC(=O)NC2CCCCC2)C1 | 3.6% (inactive)
73 | Cn1c(=N)n(CC(O)c2cccs2)c2ccccc21 (stereo not drawn) | -2% (inactive)
74 | COc1ccc(OC)c(S(=O)(=O)Nc2cccc(-c3ccc4nncn4n3)c2)c1 | -3.7% (inactive)
75 | CCOC(=O)c1[nH]ncc1CN1CCCC(C(=O)c2ccc(OC)cc2C)C1 (stereo not drawn) | -5.9% (inactive)
76 | O=C(COC(=O)[C@H](Cc1ccccc1)NC(=O)c1cccs1)Nc1cc(F)ccc1F | -1.2% (inactive)
77 | CCN1CCN(c2cc3nc(C)n(Cc4ccccc4)c(=O)c3cc2NC(=O)c2ccccc2F)CC1 | -2.8% (inactive)
78 | Cc1ccc(C(=O)COC(=O)CCCC(=O)NC2CCCCC2)cc1[N+](=O)[O-] | -4.3% (inactive)
79 | COc1cc2sc(C)nc2cc1C | -3.9% (inactive)
80 | CCN(C(=O)CSc1nc2ccccc2n1CC)C1CCS(=O)(=O)C1 (stereo not drawn) | -1.3% (inactive)
81 | Cc1ccc(CSCC(N)C(=O)O)cc1 (stereo not drawn) | 0.6% (inactive)
82 | CN1CCN(C(=O)N2c3ccccc3CCc3ccccc32)CC1 | -5.7% (inactive)
83 | COc1ccc([N+](=O)[O-])cc1NC(=O)CC1SC(=Nc2cccc(C)c2C)N(/N=C(\C)c2ccc(C)cc2)C1=O (stereo not drawn) | -3.9% (inactive)
84 | O=C(O)c1ccc(NS(=O)(=O)c2ccc3c(c2)C(=O)c2cc(S(=O)(=O)Nc4ccc(C(=O)O)cc4)ccc2-3)cc1 | 2.8% (inactive)
85 | CC(C)(C)n1nc2c(c1NC(=O)c1cc3ccccc3o1)CSC2 | -7.4% (inactive)
86 | CCOc1ccc(CCN2C(=O)c3cccnc3C2=O)cc1OCC | 2.6% (inactive)
87 | C=CCNc1scc(-c2ccccc2)[n+]1CC=C | -7.7% (inactive)
88 | CCOC(=O)c1c(NC(=O)C2CC=CCC2C(=O)O)sc(C)c1CC (stereo not drawn) | 2% (inactive)

Row | Structure (SMILES) | inhibition
89 | COc1ccc(F)cc1C(=O)C1CCCN(C(=O)CCc2ccccn2)C1 (stereo not drawn) | 0.9% (inactive)
90 | CCC(C)(C)NC(=O)CN(C(=O)CCC(=O)Nc1cc(C)ccn1)c1ccc2c(c1)OCCO2 | -6% (inactive)
91 | COc1cc(/C=C/C(=O)O)cc(S(=O)(=O)Nc2ccccc2SC)c1OC | 6.4% (inactive)
92 | O=C(C(=O)N1CCc2ccccc2C1)c1c[nH]c2ccccc12 | 40.6% (inactive)
93 | CCOn1c(=O)c(=O)n(O)c2ccccc21 | -6.3% (inactive)
94 | CC/C(Cc1ccccc1)=N/NC(=O)CCn1nnc2ccccc21 | -4.6% (inactive)
95 | O=C(Nc1ccc2c(c1)OCO2)c1sc2cc(Cl)ccc2c1Cl | 0.3% (inactive)
96 | COc1ccc(Cl)cc1N(CC(=O)N1CCCCC1)S(C)(=O)=O | -2.8% (inactive)
97 | Cc1cccc(C2=N/C(=C/c3cccs3)C(=O)O2)c1 | -2.6% (inactive)
98 | CN(CCOc1ccc(Br)cc1)CC(=O)Nc1cccc(S(=O)(=O)NC2=NCCC2)c1 | -4.6% (inactive)
99 | Cc1nnc(SC(C(=O)Nc2cc(Cl)cc(Cl)c2)c2ccccc2)[nH]c1=O (stereo not drawn) | 2.4% (inactive)
100 | CC(C)c1nc2sc3c(c2c(=O)n1N)CC(C)(C)OC3 | -1.5% (inactive)
101 | O=C(/C=C/c1ccc(F)cc1)NC(=S)NNC(=O)c1cccnc1 | -2.2% (inactive)
102 | Cc1cccc(C(=O)OCC(=O)Nc2sc3c(c2C#N)CCC3)c1 | 5.2% (inactive)
103 | CCC(C)NC(=O)c1nn(C)c(=O)c2ccccc12 (stereo not drawn) | -4.5% (inactive)
104 | O=C(CN1C(=O)/C(=C/c2ccccc2F)Sc2ccccc21)NCc1cccnc1 | -4.7% (inactive)
105 | COc1ccc(C)cc1NC(=O)C(Sc1ccccc1)c1ccccc1 (stereo not drawn) | -3% (inactive)
106 | CCOc1ccc(C(c2c(C)[nH][nH]c2=O)c2c(C)[nH][nH]c2=O)cc1OCC | 71.4% (active)
107 | Cc1cc(=O)oc2c1c(C)nn2-c1ccc(Cl)cc1 | -6.1% (inactive)
108 | COC(=O)C(C(=O)Nc1cccc(Cl)c1C)C1CCCC1 (stereo not drawn) | -6.6% (inactive)
